{"source": "PubChem BioAssay (EPA / NIEHS)", "note": "Inconclusive results are not listed. Calls of active or inactive are those of the source. How the source made its calls: active means hit-call score of the fitted dose curve at least 0.9, where 1 is the maximum; inconclusive means response in the unintended direction; inactive means score below 0.9."}
{"target": "Retinoic acid receptor RXR-alpha (Homo sapiens) (UniProt P19793)", "sequence (P19793 whole entry, looked up)": "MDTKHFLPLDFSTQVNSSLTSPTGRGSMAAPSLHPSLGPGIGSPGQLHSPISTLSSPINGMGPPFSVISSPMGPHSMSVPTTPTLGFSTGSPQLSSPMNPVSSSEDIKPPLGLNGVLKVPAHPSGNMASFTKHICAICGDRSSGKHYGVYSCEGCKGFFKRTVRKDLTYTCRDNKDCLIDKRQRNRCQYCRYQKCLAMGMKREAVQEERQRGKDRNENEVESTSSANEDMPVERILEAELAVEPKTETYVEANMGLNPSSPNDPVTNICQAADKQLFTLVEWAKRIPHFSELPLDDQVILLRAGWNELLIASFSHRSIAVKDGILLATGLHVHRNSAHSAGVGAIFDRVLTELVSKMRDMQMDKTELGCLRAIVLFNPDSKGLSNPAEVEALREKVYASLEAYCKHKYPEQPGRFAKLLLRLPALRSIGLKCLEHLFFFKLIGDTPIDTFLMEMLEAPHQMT", "assay": "ATG_RXRa_TRANS: Attagene TRANS-FACTORIAL HepG2 Assay for human Retinoid X Receptor alpha (RXRa) (AID 2283012)", "protocol": "ATG_TRANS is a cell-based, multiplexed-readout assay that uses HepG2, a human liver cell line, with measurements taken at 24 hours after chemical dosing in a 24-well plate.ATG_RXRa_TRANS is one of 30 assay component(s) measured or calculated from the ATG_TRANS assay. It is designed to make measurements of mRNA induction, a form of inducible reporter, as detected with fluorescence intensity signals by Reverse transcription polymerase chain reaction (RT-PCR) and Capillary electrophoresis technology.Data from the assay component ATG_RXRa_TRANS was analyzed into 1 assay endpoint. This assay endpoint, ATG_RXRa_TRANS, was analyzed in the positive analysis fitting direction relative to DMSO as the negative control and baseline of activity. Using a type of inducible reporter, measures of mRNA for gain-of-signal activity can be used to understand the reporter gene at the transcription factor-level as they relate to the gene RXRA. Furthermore, this assay endpoint can be referred to as a primary readout, because this assay has produced multiple assay endpoints where this one serves a reporter gene function. To generalize the intended target to other relatable targets, this assay endpoint is annotated to the nuclear receptor intended target family, where the subfamily is non-steroidal.\nHuman liver HepG2 cells are transiently transfected with multiple reporter transcription units (MRTUs) in 6-well plates using FuGene 6 reagent (Roche; 3 ml FuGene/1 mg DNA). The MRTU constructs are regulated by a cis-regulating element (promoter). […] A major difference between the CIS and TRANS system is that in CIS activities of endogenous TFs are measured, whereas the TRANS assay evaluates changes in activities of exogenous, chimeric NR-Gal4 proteins. […] At the end of 24 hour incubation, total RNA was isolated using TriZol reagent (Invitrogen). The isolated RNA is then reverse-transcribed using oligo(dT) primer and Mo-MLV reverse transcriptase (Invitrogen) with DNAse I (Ambion) treatment for 30 min. The one-tenth of the produced cDNA was amplified by PCR using Taq DNA polymerase (Invitrogen) and two reporter sequence-specific primers. The PCR products were fluorescently labeled by primer extension with 6-arboxyfluorescein (6-FAM) 5'-labeled reporter sequence-specific primer (2 min at 95 C, 20 s at 68 C and 10 min at 72 C) and these products were digested with 5U of HpaI (New England Biolabs) for 2h at 37 C. The fragments were purified using Qiaquick PCR columns (Qiagen), analyzed on an ABI 3130xL genetic analyzer (Applied Biosystems) with peak positions identified by using a set of X-rhodamine (ROX)-labeled MapMarker1000 molecular weight standards (BioVentures). The raw capillary electrophoresis data was processed using Attagraph software (Attagene)."}
{"molecule": "ClC1=C(Cl)[C@]2(Cl)[C@@H]3[C@@H](Cl)[C@H]4O[C@H]4[C@@H]3C1(Cl)C2(Cl)Cl", "outcome": "inactive"}
{"molecule": "CCC(C)(c1ccc(O)cc1)c1ccc(O)cc1", "outcome": "inactive"}
{"molecule": "CCC(C)c1cc([N+](=O)[O-])cc([N+](=O)[O-])c1O", "note": "(stereo not given)", "outcome": "inactive"}
{"molecule": "Nc1ccc(-c2ccc(N)cc2)cc1", "outcome": "inactive"}
{"molecule": "ClC1=C(Cl)[C@]2(Cl)[C@@H]3[C@@H]4C[C@@H]([C@H]5O[C@@H]45)[C@@H]3[C@@]1(Cl)C2(Cl)Cl", "outcome": "inactive"}
{"molecule": "Cc1cc(-c2ccc(N)c(C)c2)ccc1N", "outcome": "inactive"}
{"molecule": "CC#Cc1cc(C)nc(Nc2ccccc2)n1", "outcome": "inactive"}
{"molecule": "CCC(=O)O[C@H]1CC[C@H]2[C@@H]3CCC4=CC(=O)CC[C@]4(C)[C@H]3CC[C@]12C", "outcome": "inactive"}
{"molecule": "CCCCCCCCOC(=O)c1ccccc1C(=O)OCCCCCCCC", "outcome": "inactive"}
{"molecule": "O=S(=O)(O)C(F)(F)C(F)(F)C(F)(F)C(F)(F)C(F)(F)C(F)(F)F", "outcome": "inactive"}
{"molecule": "O=C(O)C(F)(F)C(F)(F)C(F)(F)C(F)(F)C(F)(F)C(F)(F)C(F)(F)C(F)(F)C(F)(F)F", "outcome": "inactive"}
{"molecule": "CCOC(=O)C(O)(c1ccc(Cl)cc1)c1ccc(Cl)cc1", "outcome": "inactive"}
{"molecule": "c1ccc(-c2ccccc2)cc1", "outcome": "inactive"}
{"molecule": "ClC(Cl)=C(c1ccc(Cl)cc1)c1ccc(Cl)cc1", "outcome": "inactive"}
{"molecule": "Oc1c(Cl)c(Cl)c(Cl)c(Cl)c1Cl", "outcome": "inactive"}
{"molecule": "C=CC(N)=O", "AC50": "157 µM (active)"}
{"molecule": "Cc1ccccc1O", "outcome": "inactive"}
{"molecule": "O=S(=O)(O)C(F)(F)C(F)(F)C(F)(F)C(F)(F)F", "outcome": "inactive"}
{"molecule": "OCC(O)CO", "outcome": "inactive"}
{"molecule": "CN(C)c1nc(=O)n(C2CCCCC2)c(=O)n1C", "outcome": "inactive"}
{"molecule": "Cc1ccccc1CO[C@@H]1C[C@@]2(C(C)C)CC[C@]1(C)O2", "outcome": "inactive"}
{"molecule": "Clc1ccc(C(c2ccccc2Cl)C(Cl)(Cl)Cl)cc1", "note": "(stereo not given)", "outcome": "inactive"}
{"molecule": "C[C@]12CCC(=O)C=C1CC[C@@H]1[C@@H]2CC[C@]2(C)C(=O)CC[C@@H]12", "outcome": "inactive"}
{"molecule": "N#Cc1ccc(N(CC(N)=O)CC(F)(F)F)cc1C(F)(F)F", "outcome": "inactive"}
{"molecule": "C[C@]12CCC(=O)C=C1CC[C@@H]1[C@@H]2CC[C@@]2(C)[C@H]1CC[C@]2(C)O", "outcome": "inactive"}
{"molecule": "CCOP(=S)(OCC)SCSC(C)(C)C", "outcome": "inactive"}
{"molecule": "Clc1ccc(C(Cl)(Cl)Cl)cc1", "outcome": "inactive"}
{"molecule": "CN(C)CCO", "outcome": "inactive"}
{"molecule": "c1cc2ccc3cccc4ccc(c1)c2c34", "outcome": "inactive"}
{"molecule": "O=C(NC(=O)c1c(F)cccc1F)Nc1cc(Cl)c(OC(F)(F)C(F)F)c(Cl)c1", "outcome": "inactive"}
{"molecule": "CC(C)(O)C(=O)Nc1ccc([N+](=O)[O-])c(C(F)(F)F)c1", "outcome": "inactive"}
{"molecule": "CO/C=C(/C(=O)OC)c1ccccc1COc1cccc(C(F)(F)F)n1", "outcome": "inactive"}
{"molecule": "O=C(O)C(F)(F)C(F)(F)C(F)(F)C(F)(F)C(F)(F)C(F)(F)C(F)(F)C(F)(F)F", "outcome": "inactive"}
{"molecule": "Cc1cc(O)ccc1Cl", "outcome": "inactive"}
{"molecule": "CCCCCCOC(=O)c1ccccc1C(=O)OCCCCCC", "outcome": "inactive"}
{"molecule": "ClC1=C(Cl)[C@]2(Cl)[C@@H]3[C@H]4C[C@H]([C@@H]5O[C@H]45)[C@@H]3[C@@]1(Cl)C2(Cl)Cl", "outcome": "inactive"}
{"molecule": "NS(=O)(=O)C(F)(F)C(F)(F)C(F)(F)C(F)(F)C(F)(F)C(F)(F)C(F)(F)C(F)(F)F", "outcome": "inactive"}
{"molecule": "Clc1ccc(Cl)cc1", "outcome": "inactive"}
{"molecule": "CCNc1nc(NC(C)C)nc(SC)n1", "outcome": "inactive"}
{"molecule": "Oc1ccc(C(c2ccc(O)cc2)(C(F)(F)F)C(F)(F)F)cc1", "outcome": "inactive"}
